# Reference: article PMC7862700, “An all-to-all approach to the identification of sequence-specific readers for epigenetic DNA modifications on cytosine”
# Legend:
# Experiment in all cases: DAPPL (digital affinity profiling via proximity ligation, sequencing); 10 mM Tris-HCl pH 7.5, 50 mM NaCl, 1 mM DTT, 4% glycerol, room temperature, 30 min; GST-TFs on glutathione beads, 16-mer random dsDNA library, 0.1% formaldehyde crosslink after washing; high values mean tight binding
# Settings in all cases: protein: recombinant; tags: N-terminal GST; dsDNA, one strand shown
# [1] = molecular target: T1, ELK4 (Homo sapiens, UniProt P28324-2 1-405)
# T1 sequence: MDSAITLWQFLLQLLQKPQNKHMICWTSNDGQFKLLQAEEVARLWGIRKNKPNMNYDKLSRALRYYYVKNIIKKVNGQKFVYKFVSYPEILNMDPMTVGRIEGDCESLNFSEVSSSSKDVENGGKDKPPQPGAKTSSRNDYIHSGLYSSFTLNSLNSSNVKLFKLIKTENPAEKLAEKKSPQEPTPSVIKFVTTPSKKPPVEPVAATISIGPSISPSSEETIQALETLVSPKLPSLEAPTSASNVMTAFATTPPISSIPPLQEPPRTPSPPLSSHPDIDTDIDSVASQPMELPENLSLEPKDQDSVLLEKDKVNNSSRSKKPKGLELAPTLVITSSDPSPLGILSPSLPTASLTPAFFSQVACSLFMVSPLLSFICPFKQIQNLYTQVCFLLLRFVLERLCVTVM
# Procedure, shortened: (§1)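 Yeast served to express human transcription factors as GST fusions, which were then captured on glutathione beads and labelled with DNA barcodes. Pooled with a tag-only sample, they were incubated with 200 nmole of a 16-mer random double-stranded DNA library for 30 min at room temperature in Tris/NaCl/DTT/glycerol buffer, washed, crosslinked with 0.1% formaldehyde, ligated by proximity, amplified by PCR and sequenced. Dividing each hexamer's read frequency for a factor by its frequency for the tag-only sample gives the binding signal.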
# [2] = molecular target: T2, ETV2 (Homo sapiens, UniProt O00321 1-342)
# T2 sequence: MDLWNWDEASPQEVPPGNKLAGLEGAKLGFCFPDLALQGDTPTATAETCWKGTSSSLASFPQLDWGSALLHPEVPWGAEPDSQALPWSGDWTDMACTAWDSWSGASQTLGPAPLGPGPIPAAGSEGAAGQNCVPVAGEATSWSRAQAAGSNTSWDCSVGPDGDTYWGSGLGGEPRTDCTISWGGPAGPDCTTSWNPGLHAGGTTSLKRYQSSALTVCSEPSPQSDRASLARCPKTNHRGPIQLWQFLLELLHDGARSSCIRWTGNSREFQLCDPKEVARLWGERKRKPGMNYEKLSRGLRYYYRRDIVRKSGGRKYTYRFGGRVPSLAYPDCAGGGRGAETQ
# Procedure, shortened: as §1
# [3] = molecular target: T3, ELF3 (Homo sapiens, UniProt P78545 1-371)
# T3 sequence: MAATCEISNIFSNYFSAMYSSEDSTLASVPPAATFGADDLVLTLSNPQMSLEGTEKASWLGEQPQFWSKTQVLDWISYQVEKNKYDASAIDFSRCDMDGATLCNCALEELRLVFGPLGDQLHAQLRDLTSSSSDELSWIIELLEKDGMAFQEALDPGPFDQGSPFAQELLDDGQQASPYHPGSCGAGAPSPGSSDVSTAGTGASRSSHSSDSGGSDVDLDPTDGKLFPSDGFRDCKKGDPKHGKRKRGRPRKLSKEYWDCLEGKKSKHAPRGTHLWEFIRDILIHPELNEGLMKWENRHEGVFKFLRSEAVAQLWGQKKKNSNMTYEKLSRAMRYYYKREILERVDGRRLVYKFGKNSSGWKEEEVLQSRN
# Procedure, shortened: as §1
# [4] = molecular target: ETV1 (Homo sapiens, UniProt P50549 1-477)
# Sequence of ETV1 (P50549 whole entry): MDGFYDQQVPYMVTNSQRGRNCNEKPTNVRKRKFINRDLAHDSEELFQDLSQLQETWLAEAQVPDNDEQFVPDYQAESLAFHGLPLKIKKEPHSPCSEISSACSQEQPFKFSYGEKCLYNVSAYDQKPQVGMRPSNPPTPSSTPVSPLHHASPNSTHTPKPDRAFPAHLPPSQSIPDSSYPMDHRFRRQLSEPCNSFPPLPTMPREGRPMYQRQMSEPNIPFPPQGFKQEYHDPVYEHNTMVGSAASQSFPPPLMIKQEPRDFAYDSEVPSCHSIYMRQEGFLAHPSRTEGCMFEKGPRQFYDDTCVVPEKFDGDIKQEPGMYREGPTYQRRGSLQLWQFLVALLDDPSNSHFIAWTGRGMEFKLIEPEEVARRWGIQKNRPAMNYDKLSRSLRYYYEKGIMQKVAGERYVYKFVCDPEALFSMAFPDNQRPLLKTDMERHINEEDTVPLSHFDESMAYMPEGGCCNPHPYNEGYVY
# Procedure, shortened: as §1
# [5] = molecular target: T4, ERF (Homo sapiens, UniProt P50548 1-548)
# T4 sequence: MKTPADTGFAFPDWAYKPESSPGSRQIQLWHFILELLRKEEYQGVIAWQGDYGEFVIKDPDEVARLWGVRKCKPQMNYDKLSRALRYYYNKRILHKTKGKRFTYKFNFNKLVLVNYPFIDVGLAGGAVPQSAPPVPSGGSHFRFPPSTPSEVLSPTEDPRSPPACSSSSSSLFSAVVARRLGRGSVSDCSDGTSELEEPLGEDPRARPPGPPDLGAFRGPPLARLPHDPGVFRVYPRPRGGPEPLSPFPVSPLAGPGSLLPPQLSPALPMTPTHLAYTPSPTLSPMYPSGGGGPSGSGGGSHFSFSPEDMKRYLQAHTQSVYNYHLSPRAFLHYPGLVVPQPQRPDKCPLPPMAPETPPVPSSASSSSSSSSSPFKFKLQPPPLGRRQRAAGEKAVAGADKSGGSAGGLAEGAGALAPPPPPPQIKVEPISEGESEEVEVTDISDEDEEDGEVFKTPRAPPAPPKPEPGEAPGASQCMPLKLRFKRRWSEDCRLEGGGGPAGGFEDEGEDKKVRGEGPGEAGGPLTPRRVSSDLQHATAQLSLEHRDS
# Procedure, shortened: as §1
# [6] = molecular target: T5, ETV3L (Homo sapiens, UniProt Q6ZN32 1-361)
# T5 sequence: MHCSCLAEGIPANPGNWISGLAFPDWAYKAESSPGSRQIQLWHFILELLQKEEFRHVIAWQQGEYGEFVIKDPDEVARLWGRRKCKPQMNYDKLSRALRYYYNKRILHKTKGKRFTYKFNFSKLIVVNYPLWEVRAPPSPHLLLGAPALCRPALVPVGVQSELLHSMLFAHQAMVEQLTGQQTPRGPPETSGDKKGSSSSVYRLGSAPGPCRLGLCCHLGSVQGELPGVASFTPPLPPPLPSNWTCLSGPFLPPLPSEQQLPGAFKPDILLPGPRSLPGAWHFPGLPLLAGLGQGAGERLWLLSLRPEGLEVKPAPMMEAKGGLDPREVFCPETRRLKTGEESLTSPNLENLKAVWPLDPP
# Procedure, shortened: as §1
# [7] = molecular target: T6, ETV7 (Homo sapiens, UniProt Q9Y603 1-341)
# T6 sequence: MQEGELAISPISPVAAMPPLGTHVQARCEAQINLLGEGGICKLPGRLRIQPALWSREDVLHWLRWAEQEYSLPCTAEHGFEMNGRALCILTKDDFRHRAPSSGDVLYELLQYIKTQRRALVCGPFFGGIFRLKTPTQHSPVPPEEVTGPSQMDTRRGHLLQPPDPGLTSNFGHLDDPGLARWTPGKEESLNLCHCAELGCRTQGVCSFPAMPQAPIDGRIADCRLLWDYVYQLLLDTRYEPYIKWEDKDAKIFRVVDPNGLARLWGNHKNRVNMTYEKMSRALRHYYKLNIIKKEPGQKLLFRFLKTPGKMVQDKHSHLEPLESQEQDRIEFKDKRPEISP
# Procedure, shortened: as §1
# [8] = molecular target: T7, ETV3 (Homo sapiens, UniProt P41162-2 1-143)
# T7 sequence: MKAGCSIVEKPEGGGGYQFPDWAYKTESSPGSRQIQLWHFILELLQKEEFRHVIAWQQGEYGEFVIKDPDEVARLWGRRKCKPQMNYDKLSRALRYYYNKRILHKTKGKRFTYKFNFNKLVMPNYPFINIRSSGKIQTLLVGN
# Procedure, shortened: as §1
# [9] = molecular target: ETV6 (Homo sapiens, UniProt P41212 1-452)
# Sequence of ETV6 (P41212 whole entry): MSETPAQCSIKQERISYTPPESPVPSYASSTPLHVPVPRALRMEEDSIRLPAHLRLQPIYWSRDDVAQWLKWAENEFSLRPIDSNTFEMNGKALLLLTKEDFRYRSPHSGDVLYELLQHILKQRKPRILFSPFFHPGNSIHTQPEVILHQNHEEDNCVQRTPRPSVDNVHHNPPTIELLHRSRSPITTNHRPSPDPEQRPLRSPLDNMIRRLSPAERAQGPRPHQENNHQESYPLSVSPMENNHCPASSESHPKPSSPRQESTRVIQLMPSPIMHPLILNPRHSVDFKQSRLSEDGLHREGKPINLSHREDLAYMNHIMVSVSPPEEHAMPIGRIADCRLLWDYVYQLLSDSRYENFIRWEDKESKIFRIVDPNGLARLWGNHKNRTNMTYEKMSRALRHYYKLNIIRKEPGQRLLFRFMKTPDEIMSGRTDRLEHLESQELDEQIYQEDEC
# Procedure, shortened: as §1
sequence,measurement,setting,value
ACAGCC,binding signal,[1],"1.04 fold enrichment (6-mer frequency, TF over GST control)"
same,binding signal,[2],"1.05 fold enrichment (6-mer frequency, TF over GST control)"
same,binding signal,[3],"1.24 fold enrichment (6-mer frequency, TF over GST control)"
same,binding signal,[4],"1.06 fold enrichment (6-mer frequency, TF over GST control)"
same,binding signal,[5],"1.18 fold enrichment (6-mer frequency, TF over GST control)"
same,binding signal,[6],"1.04 fold enrichment (6-mer frequency, TF over GST control)"
same,binding signal,[7],"1.15 fold enrichment (6-mer frequency, TF over GST control)"
same,binding signal,[8],"1.04 fold enrichment (6-mer frequency, TF over GST control)"
same,binding signal,[9],"1.03 fold enrichment (6-mer frequency, TF over GST control)"
